Experimental data published in the supplement of paper PMC10981050.
“And” between values parts separate entries of the source, which are not always exact repeats. Equal values may be shown once. Where a name gives a salt, the structure may show the parent alone.

Experiments:
Test in all cases: cell viability relative to vehicle control; higher = less cytotoxic
Conditions in all cases: 10 µM
K562 = test system: K562
Procedure, shortened: (§1)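 CRISPR-edited SRSF2 P95 mutant and isogenic wild-type clones of four leukaemia lines were screened against Selleck bioactive, kinase and epigenetic probe libraries, with identity-inconsistent compounds removed. Compounds were acoustically dispensed into 384-well plates at a single 10 µM dose, with 2000 cells in 50 µL medium per well. After 48 h, supernatant was removed and CellTiter-Glo luminescence was read. Viability was expressed as percent of the on-plate DMSO vehicle control, analysed in Genedata Screener.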

MARIMO = test system: MARIMO
Procedure, shortened: as §1

MOLM14 = test system: MOLM14
Procedure, shortened: as §1

OCI-AML2 = test system: OCI-AML2
Procedure, shortened: as §1

SMILES | cell viability (K562; SRSF2 genotype: SRSF2 P95H/wt) | cell viability (K562; SRSF2 genotype: SRSF2 wt/wt) | cell viability (MARIMO; SRSF2 genotype: SRSF2 P95H/wt) | cell viability (MARIMO; SRSF2 genotype: SRSF2 wt/wt) | cell viability (MOLM14; SRSF2 genotype: SRSF2 P95H/wt) | cell viability (MOLM14; SRSF2 genotype: SRSF2 wt/wt) | cell viability (OCI-AML2; SRSF2 genotype: P95H/wt) | cell viability (OCI-AML2; SRSF2 genotype: wt/wt)
CC(C)c1cc(C(C)C)c(CC(=O)NS(=O)(=O)Oc2c(C(C)C)cccc2C(C)C)c(C(C)C)c1 [Avasimibe (CI-1011)] | 79.7% and 76.5% | 64.5% | 80.8% | 92.2% | 68.6% | 78.6% | 92.5% | 84.8%
NC(=O)OCC(COC(N)=O)c1ccccc1 [Felbamate] | 93% and 95% | 94.4% | 81.9% | 100% | 93.4% | 89.4% | 96.5% | 113%
CN1C(N)=N[C@](C)(c2cc(NC(=O)c3ccc(F)cn3)ccc2F)CS1(=O)=O [Verubecestat (MK-8931) Trifluoroacetat] | 97.5% and 98.8% | 96.9% | 98.1% | 108% | 95.8% | 102% | 99.8% | 107%
CCOC(=O)n1ccn(C)c1=S [Carbimazole] | 107% and 106% | 113% | 110% | 103% | 103% | 111% | 108% | 97.4%
CCOCCn1c(C2CCN(CCc3ccc(C(C)(C)C(=O)O)cc3)CC2)nc2ccccc21 [Bilastine] | 105% and 108% | 113% | 107% | 104% | 107% | 106% | 108% | 96.2%
O=C(O)CCCN1CCC(O[C@@H](c2ccc(Cl)cc2)c2ccccn2)CC1 [Bepotastine Besilate] | 89.5% and 84.3% | 84.8% | 86.5% | 97.8% | 90.9% | 93.3% | 82.6% | 86.2%
C[C@]12C=CC(=O)C=C1CC[C@@H]1[C@@H]2[C@@H](O)C[C@@]2(C)[C@H]1CC[C@]2(O)C(=O)CO [Prednisolone] | 105% and 98.9% | 106% | 101% | 103% | 98.5% | 96.3% | 91.1% | 111%
Cc1c(Cn2c(C)nc3c(C(=O)O)cc(N4CCOCC4)cc32)cccc1C(F)(F)F | 104% and 97.4% | 108% | 105% | 105% | 83.2% | 89.7% | 92.7% | 95.2%
O=C(/C=C/c1cccc(S(=O)(=O)Nc2ccccc2)c1)NO [Belinostat (PXD101)] | 1.83% and 15.8% | 5.17% | 8.17% | 13.7% | 0.86% | 0.57% | 2.66% | 4.34%
CNC(=O)c1ccc(-c2cnc3ncc(Cc4ccc5ncccc5c4)n3n2)cc1F | 95% and 101% | 102% | 107% | 115% | 103% | 110% | 111% | 110%
CCc1c(C(=O)NCCc2ccc(N3CCCCC3)cc2)[nH]c2ccc(Cl)cc12 | 107% and 104% | 111% | 106% | 108% | 85.4% | 102% | 112% | 107%
CCC(C)SSc1ncc[nH]1 (stereo unspecified) | 14.2% and 15.1% | 11.6% | 6.03% | 4.97% | 1.56% | 3.76% | 4.83% | 3.63%
COc1ccccc1 [Anisole] | 96.8% and 90.2% | 102% | 98.6% | 101% | 94.6% | 101% | 99.5% | 110%
O=C1NC(=O)C(=Cc2ccc(-c3ccc(F)cc3)o2)S1 (stereo in doubt) | 102% and 101% | 97.1% | 93.1% | 92.5% | 113% | 108% | 94.6% | 95.8%
Cc1ncc(CO)c(CO)c1O [Metadoxine] | 99.4% and 100% | 104% | 98.1% | 103% | 101% | 103% | 101% | 114%
CCc1cc(Nc2nc(-c3ccc(-n4cnc(C)c4)c(F)c3)cs2)c(C)cc1C | 96% and 99.5% | 91.5% | 93.8% | 101% | 96.6% | 93.9% | 94.2% | 91.9%
N#CCC1(n2cc(-c3ncnc4[nH]ccc34)cn2)CN(C2CCN(C(=O)c3ccnc(C(F)(F)F)c3F)CC2)C1 | 99.3% and 104% | 107% | 97.5% | 101% | 97.6% | 102% | 108% | 110%
CO[C@H]1C[C@@H]2CC[C@@H](C)[C@@](O)(O2)C(=O)C(=O)N2CCCC[C@H]2C(=O)O[C@H]([C@H](C)C[C@@H]2CC[C@H](n3cnnn3)[C@H](OC)C2)CC(=O)[C@H](C)/C=C(\C)[C@@H](O)[C@@H](OC)C(=O)[C@H](C)C[C@H](C)/C=C/C=C/C=C/1C [Zotarolimus (ABT-578)] | 67.9% and 74.2% | 66.1% | 77% | 76.9% | 60.8% | 56.5% | 64.2% | 61.1%
N=C(N)NC(=N)N1CCOCC1 [Moroxydine HCl] | 99.7% and 100% | 91.8% | 97.6% | 101% | 95.8% | 99.5% | 98.1% | 93.8%
C[C@H]1O[C@@H](Oc2c(-c3cc(O)c(O)c(O)c3)oc3cc(O)cc(O)c3c2=O)[C@@H](O)[C@@H](O)[C@@H]1O [Myricitrin (Myricitrine)] | 94.5% and 101% | 99.4% | 102% | 102% | 104% | 103% | 108% | 94.3%
CC(C)c1cnn2c(NCc3ccccc3)cc(NCCCCCCN)nc12 | 86.8% and 99.7% | 101% | 89.9% | 87.8% | 95.9% | 98.5% | 89.4% | 87.5%

SMILES | cell viability (K562; SRSF2 genotype: SRSF2 P95H/wt) | cell viability (K562; SRSF2 genotype: SRSF2 wt/wt) | cell viability (MARIMO; SRSF2 genotype: SRSF2 P95H/wt) | cell viability (MARIMO; SRSF2 genotype: SRSF2 wt/wt) | cell viability (MOLM14; SRSF2 genotype: SRSF2 P95H/wt) | cell viability (MOLM14; SRSF2 genotype: SRSF2 wt/wt) | cell viability (OCI-AML2; SRSF2 genotype: P95H/wt) | cell viability (OCI-AML2; SRSF2 genotype: wt/wt)
COc1ccc2c(O[C@@H]3C[C@H]4C(=O)N[C@]5(C(=O)NS(=O)(=O)C6CC6)C[C@H]5/C=C\CCCCN(C)C(=O)[C@@H]4C3)cc(-c3nc(C(C)C)cs3)nc2c1C | 70.6% and 60.2% | 62.9% | 61.6% | 75.3% | 79.1% | 71.6% | 55.2% | 58.8%
O=C(c1cccc(Cl)c1F)N1CCN(Cc2cccc(Nc3nccs3)n2)CC1 | 44.2% and 57.2% | 56.6% | 87.8% | 91.5% | 54.9% | 71.4% | 35.6% | 44.1%
C1N2CN3CN1CN(C2)C3 [Methenamine (Mandelamine)] | 104% and 102% | 99.1% | 103% | 108% | 107% | 105% | 99% | 112%
C[C@@H](c1ccc2nccn2c1)n1nnc2ncc(-c3cnn(C)c3)nc21 [Savolitinib(AZD6094, HMPL-504)] | 94.1% and 97.5% | 104% | 94.3% | 91% | 96.6% | 97.2% | 90.3% | 96.5%
O=C[C@H](O)[C@@H](O)[C@H](O[C@H]1O[C@H](CO)[C@@H](O[C@H]2O[C@H](CO)[C@@H](O[C@H]3O[C@H](CO)[C@@H](O[C@H]4O[C@H](CO)[C@@H](O)[C@H](O)[C@H]4O)[C@H](O)[C@H]3O)[C@H](O)[C@H]2O)[C@H](O)[C@H]1O)[C@H](O)CO [Maltopentaose] | 101% | 103% | 97.8% | 105% | 104% | 106% | 109% | 110%
Cc1c(-c2ccc(C(N)=O)c3[nH]c4cc(C(C)(C)O)ccc4c23)cccc1-n1cnc2ccccc2c1=O | 80.1% and 89.9% | 92.2% | 73.5% | 66.2% | 48.4% | 54.8% | 43.6% | 46.2%
Nc1ncnc2c1c(I)cn2C1OC(CO)C(O)C1O (stereo unspecified) [5-Iodotubercidin] | 4.74% and 10.8% | 6.66% | 12.2% | 5.58% | 0.78% | 0.42% | 2.92% | 13.1%
Nc1ccc(S(N)(=O)=O)cc1 [Sulfanilamide] | 99.1% and 101% | 98.9% | 102% | 107% | 96.2% | 102% | 102% | 110%
O=C1NC(=NCc2cccs2)S/C1=C\c1ccc2ncccc2c1 | 92% and 98.2% | 98.2% | 50.9% | 77.9% | 37% | 41.1% | 53.8% | 57.1%
Oc1cc(CNC(=S)/C=C/c2cc(O)c(O)c(Br)c2)cc(O)c1O | 20.1% and 32.5% | 23.6% | 16.6% | 23.2% | 14.3% | 5.87% | 28.1% | 26.9%
Clc1ccc(CCC(Cn2ccnc2)Sc2c(Cl)cccc2Cl)cc1 (stereo unspecified) [Butoconazole nitrate] | 74.1% and 80.8% | 75.7% | 75.8% | 83.9% | 79.7% | 75.7% | 71.5% | 69.6%
CCc1c2c(nc3ccc(OC(=O)N4CCC(N5CCCCC5)CC4)cc13)-c1cc3c(c(=O)n1C2)COC(=O)[C@]3(O)CC [Irinotecan HCl Trihydrate (Campto)] | 59.7% and 76.8% | 63.1% | 6.18% | 6.47% | 15.1% | 4.24% | 3.79% | 2.87%
CCC(=O)O[C@]1(C(=O)CCl)[C@@H](C)C[C@H]2[C@@H]3CCC4=CC(=O)C=C[C@]4(C)[C@@]3(F)[C@@H](O)C[C@@]21C [Clobetasol propionate] | 88.3% and 95.4% | 88.2% | 85.1% | 96.7% | 81.2% | 80.8% | 90.5% | 101%
COc1ccccc1C(=O)Nc1cc2c(cc1N1CCCC1)n(C)c(=O)n2C | 91.5% and 100% | 92% | 84.1% | 95.3% | 79.4% | 83.4% | 63.5% | 69.2%
CC(C)=CCCC(C)(O)C1CCC2(C)C1C(O)CC1C3(C)CCC(O)C(C)(C)C3C(OC3OC(CO)C(O)C(O)C3OC3OC(C)C(O)C(O)C3O)CC12C [(20S)Ginsenoside Rg2] | 102% and 108% | 98.7% | 108% | 108% | 104% | 104% | 101% | 115%
CSc1cccc(Nc2ncc3cc(-c4c(Cl)cccc4Cl)c(=O)n(C)c3n2)c1 | 6.76% and 14.3% | 9.82% | 34.3% | 65.4% | 26.6% | 31.6% | 12.8% | 20.9%
Clc1ccccc1C(c1ccccc1)(c1ccccc1)n1ccnc1 [Clotrimazole (Canesten)] | 92.1% and 91.2% | 75.9% | 81.5% | 87.3% | 89.4% | 84.6% | 77.4% | 90%
CC(C)(CCCCCC(O)CCCCCC(C)(C)C(=O)O)C(=O)O | 103% and 96.8% | 102% | 106% | 106% | 104% | 104% | 97.5% | 108%
CC(C)(C)c1cnc(CSc2cnc(NC(=O)C3CCNCC3)s2)o1 | 24.3% and 35.5% | 27.3% | 9.12% | 4.42% | 3.75% | 0.63% | 4.54% | 18.1%
Cc1cc(O)c(C(=O)N[C@@H](C(=O)N[C@@H]2C(=O)N3C(C(=O)O)=C(CSc4nnnn4C)CS[C@H]23)c2ccc(O)cc2)cn1 [Cefpiramide sodium] | 111% and 107% | 104% | 109% | 115% | 107% | 110% | 99.7% | 99.8%
Cc1cn(CCN2CCN(c3ccccc3-c3cc(C#N)cc(C(=O)NCCCN4CCCC4)c3)CC2)c2ccccc12 | 0.16% and 0.18% | 0.16% | 0.17% | 0.22% | 0.12% | 0.12% | 0.03% | 0.1%
